Results with a measured potency or affinity are listed apart. Active and inactive are the calls of the source.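 The calls were made as follows: active = compounds lowering viability with a fitted half-maximal potency at or below twice the top tested dose; inconclusive = flat fit showing 30 to 70% loss, or poor fit; inactive = the rest.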

The experiment is described as follows: melanocyte viability loss, MITF-dependent cells, cell-based, plate reader, dry powder, cytotoxicity control, dose response (AID 651920). The following applies: primary human melanocytes viability, ATP luminescence, 24 h; series mostly up to 35 µM.
As to `O=C1C=C(Nc2ccccc2)C(=O)c2ccccc21`, the outcome was inactive.

Regarding `CC(C)N1CCN(C2=C(Nc3ccc(F)cc3)C(=O)c3ccccc3C2=O)CC1`, the call was inactive.

Take `NC1=C(NS(=O)(=O)c2ccccc2)C(=O)c2ccccc2C1=O`: the molecule was called inactive.

Consider `O=C1C(Nc2ccc(Cl)cc2)=C(N2CCCC2)C(=O)c2ccccc21`, for which the result was inactive.

Turning to `NC1=C(NS(=O)(=O)c2ccc(Br)s2)C(=O)c2ccccc2C1=O`, the molecule was called inactive.

As for `CC(C)N1CCN(C2=C(Nc3ccc(F)cc3F)C(=O)c3ccccc3C2=O)CC1`, the molecule was called inactive.

`Cc1ccc(NC2=CC(=O)c3ccccc3C2=O)cc1`: the result was inactive.

With `O=C1C(Nc2cccc(Cl)c2)=C(N2CCCC2)C(=O)c2ccccc21`, the outcome was inactive.

Regarding `O=C1C(Nc2ccc(Br)cc2)=C(N2CCCCC2)C(=O)c2ccccc21`, the outcome was inactive.

Turning to `O=C1C(Nc2ccc(F)cc2)=C(N2CCCCC2)C(=O)c2ccccc21`, the result was inactive.

In the case of `NC1=C(NS(=O)(=O)c2cccs2)C(=O)c2ccccc2C1=O`, the molecule was called inactive.

On to `CN1CCN(C2=C(Nc3ccc(F)cc3F)C(=O)c3ccccc3C2=O)CC1`, for which the call was inactive.

As for `NC1=C(NS(=O)(=O)c2ccc(Br)cc2)C(=O)c2ccccc2C1=O`, the molecule was called inactive.

As for `CCN1CCN(C2=C(Nc3ccc(F)cc3F)C(=O)c3ccccc3C2=O)CC1`, the molecule was classed as inactive.

(Values after PubChem BioAssay AID651920 (Broad Institute, 2012).)
